Here are results for seven molecules from PubChem BioAssay (NCI).

Among the test systems are NCI-H23 lung; NCI-H226 lung; NCI-H322M lung; HOP-62 NSCLC; NCI-H460 lung; HOP-92 NSCLC; A549/ATCC NSCLC; 786-0 renal; COLO 205 colon; DU-145 prostate; K-562 leukemia; MALME-3M melanoma; MDA-MB-231 breast; RXF 393 renal; SF-268 CNS; SF-295 CNS; SF-539 CNS; UACC-257 melanoma; M14 melanoma.
Common to all, as to experiment: NCI-60 one-dose screen, 48 h (100 = growth as untreated, 0 = no growth, -100 = all killed)
Details in all cases: 10 µM unless noted

Molecules are shown by their SMILES. This is part of a sample that, as a whole, favours compounds with a hit. Of some 83,000 tested, about 20% had one in any assay.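 Activity criterion: percent growth below 10, measured after cells in 96-well plates were exposed to a single compound concentration for 48 hours.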 Unmarked numbers belong to inactive results. Active and inactive are the calls of the source.

In the case of `O=C1/C=C/[C@@H](O)[C@@H]2C[C@@H](O)C[C@H]2/C=C/CCC[C@H](CO)O1`, the growth was 13.5% in the assay with NCI-H23 lung; -63.4% (active) in the assay with NCI-H226 lung; 41.7% with NCI-H322M lung; 43.6% in the assay on HOP-62 NSCLC; 45.1% with NCI-H460 lung; 58.3% in the assay on HOP-92 NSCLC. The growth was 31.3% with A549/ATCC NSCLC; -59.6% (active) in the assay on 786-0 renal; -71.6% (active) in the assay on COLO 205 colon; 92.9% in the assay on DU-145 prostate; 46.8% with K-562 leukemia; 7.5% (active) in the assay with MALME-3M melanoma. The growth with MDA-MB-231 breast is 3.23% (active); in the assay on RXF 393 renal, -29.9% (active); in the assay on SF-268 CNS, 20.6%; with SF-295 CNS, 23.9%; in the assay with SF-539 CNS it was 34.8%; in the assay with UACC-257 melanoma it was 29.9%. Also, in the assay with M14 melanoma, the growth is 11.6%.
On to `O=C(CNC(=O)c1cccc2ccccc12)Nc1ccccc1Oc1cccc(O)c1`, for which the growth was 41.5% [5 µM] with NCI-H23 lung; 58.6% [5 µM] in the assay with NCI-H226 lung; 45.1% [5 µM] with NCI-H322M lung; 19.2% [5 µM] in the assay with HOP-62 NSCLC; 11.2% [5 µM] with NCI-H460 lung; 72.9% [5 µM] with HOP-92 NSCLC. Moreover, the growth is 21.8% [5 µM] with A549/ATCC NSCLC; 19.6% [5 µM] in the assay on 786-0 renal; 33.8% [5 µM] with COLO 205 colon; 17.1% [5 µM] in the assay with DU-145 prostate; 9.03% [5 µM] (active) in the assay with K-562 leukemia; 63.6% [5 µM] with MALME-3M melanoma. Also, the growth was 48.9% [5 µM] with MDA-MB-231 breast; -19% [5 µM] (active) in the assay with RXF 393 renal; 49.9% [5 µM] with SF-268 CNS; 3.33% [5 µM] (active) with SF-295 CNS; -18.4% [5 µM] (active) in the assay with SF-539 CNS; 45% [5 µM] with UACC-257 melanoma. Besides, in the assay with M14 melanoma, the growth was -8.22% [5 µM] (active).
For the molecule `O=C(C(=O)N1CCOCC1)c1cn(CCCn2cc(C(=O)C(=O)N3CCOCC3)c3ccccc32)c2ccccc12`, the growth was 113% in the assay with NCI-H23 lung; 102% in the assay with NCI-H226 lung; 103% with NCI-H322M lung; 103% with HOP-62 NSCLC; 129% in the assay on NCI-H460 lung; 78.8% with HOP-92 NSCLC. Moreover, the growth in the assay with A549/ATCC NSCLC is 104%; in the assay with 786-0 renal it was 104%; with COLO 205 colon it was 105%; with DU-145 prostate, 115%; in the assay on K-562 leukemia, 111%; in the assay with MALME-3M melanoma, 99.8%. In addition, the growth is 93.4% in the assay with MDA-MB-231 breast; 119% in the assay on RXF 393 renal; 105% in the assay with SF-268 CNS; 106% in the assay with SF-295 CNS; 102% in the assay with SF-539 CNS; 107% with UACC-257 melanoma. Further, in the assay with M14 melanoma, the growth is 101%.
On to `COc1ccc2nc(NC(=O)CN3CCn4c(nnc4C(F)(F)F)C3)sc2c1`, for which the growth was 91.6% in the assay with NCI-H23 lung; 92.2% in the assay with NCI-H226 lung; 98.5% in the assay on NCI-H322M lung; 88.1% with HOP-62 NSCLC; 99.5% in the assay on NCI-H460 lung; 101% in the assay on HOP-92 NSCLC. Besides, the growth with A549/ATCC NSCLC is 88.4%; with 786-0 renal it was 96.9%; in the assay with COLO 205 colon, 109%; in the assay with DU-145 prostate, 106%; in the assay with K-562 leukemia, 90.5%; with MALME-3M melanoma, 106%. In addition, the growth was 96.6% with MDA-MB-231 breast; 91% in the assay with RXF 393 renal; 93.5% in the assay with SF-268 CNS; 92.5% in the assay on SF-295 CNS; 93.7% in the assay on SF-539 CNS; 99.5% with UACC-257 melanoma. Besides, the growth in the assay with M14 melanoma is 85.1%.
For the molecule `O=C(COc1ccc(/C=C2\Cc3ccccc3C2=O)cc1)c1ccc(Cl)cc1`, the growth in the assay with NCI-H23 lung was 89.2%; with NCI-H226 lung, 97.5%; with NCI-H322M lung, 123%; with HOP-62 NSCLC, 101%; in the assay on NCI-H460 lung it was 101%; with HOP-92 NSCLC, 90.7%. Also, the growth with A549/ATCC NSCLC was 99.6%; in the assay with 786-0 renal, 102%; in the assay with COLO 205 colon, 117%; in the assay with DU-145 prostate, 117%; in the assay on K-562 leukemia it was 92.9%; in the assay with MALME-3M melanoma, 124%. Besides, the growth was 82.2% in the assay on MDA-MB-231 breast; 121% in the assay on RXF 393 renal; 120% with SF-268 CNS; 121% with SF-295 CNS; 101% in the assay with SF-539 CNS; 100% with UACC-257 melanoma. In the assay on M14 melanoma, the growth was 104%.
`Nc1nc(Nc2ccccc2SSc2ccccc2Nc2nc(N)nc(C(Cl)(Cl)Cl)n2)nc(C(Cl)(Cl)Cl)n1`: the growth is 54% with NCI-H23 lung; 64.6% with NCI-H226 lung; 75.3% in the assay with NCI-H322M lung; -34% (active) in the assay with HOP-62 NSCLC; 69.6% in the assay with NCI-H460 lung; 131% in the assay on HOP-92 NSCLC. For the same molecule, the growth in the assay with A549/ATCC NSCLC was -42.5% (active); in the assay on 786-0 renal, 70%; in the assay with COLO 205 colon, 114%; with DU-145 prostate, 82.3%; in the assay on K-562 leukemia, 52.8%; with MALME-3M melanoma, 75%. Moreover, the growth in the assay on MDA-MB-231 breast was 44.1%; in the assay on RXF 393 renal, 67.2%; in the assay on SF-268 CNS, 50.5%; in the assay on SF-295 CNS, 27.4%; in the assay on SF-539 CNS, 84.3%; in the assay with UACC-257 melanoma, 100%. The growth in the assay on M14 melanoma is 67%.
For the molecule `C=C1CC[C@@H]2[C@](C)(COC(C)=O)[C@H](OC(C)=O)CC[C@@]2(C)[C@@H]1CC(NCc1ccccc1)C1=CCOC1=O` (stereo partly drawn), the growth is 57.4% in the assay with NCI-H23 lung; 11.4% with NCI-H226 lung; 77% in the assay with NCI-H322M lung; 89% in the assay on HOP-62 NSCLC; 48.4% with NCI-H460 lung; 41.7% in the assay with HOP-92 NSCLC. Moreover, the growth was 49.2% with A549/ATCC NSCLC; 71.4% in the assay with 786-0 renal; 45.6% in the assay with COLO 205 colon; 67.2% in the assay with DU-145 prostate; 24.7% with K-562 leukemia; 77.1% in the assay on MALME-3M melanoma. Besides, the growth was 64.7% in the assay with MDA-MB-231 breast; 74.3% in the assay with RXF 393 renal; 62.1% in the assay on SF-268 CNS; 63.9% in the assay with SF-295 CNS; 79.5% with SF-539 CNS; 32.8% with UACC-257 melanoma. Also, in the assay on M14 melanoma, the growth was 42.1%.
